Screening data from PubChem.
An excerpt weighted towards active compounds, which were near 0.56% of everything screened.
PvdQ inh – blocks Pseudomonas aeruginosa PvdQ acylase activity; purified PvdQ acylase, fluorescence plate reader; inhibition, % at 10 µM; AID 488965; actives 0.063% (n = 340,000); in the data active means inhibition above about 30%, passing the limit was not always enough; inconclusive means no clear call, values can overlap the other calls;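 further: 0% = vehicle neutral wells and 100% = reference inhibitor wells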
Vif inh – inhibitors of HIV Vif. actives 0.35% (n = 340,000). inhibition, % at 7.49 µM. HEK293T cells, Vif self-association by quenched fluorescence, imaging, 24 h; in the data active means inhibition above about 50%, passing the limit was not always enough; inconclusive means no clear call, values can overlap the other calls; inactive means below about 31%
PDI inh – blocks human protein disulfide isomerase activity. P07237. PDI insulin aggregation turbidity, A650, 90 min. inhibition, % at 10 µM. actives 0.052% (n = 350,000). AID 588391;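 active means mean inhibition across replicates of 30% or more, whatever share of single replicates reach that level; inconclusive means mean inhibition below 30% while every single replicate reaches 30%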
N-glyco inh – blocks N-linked glycosylation in D54 reporter cells | D54 ERlucT glycosylation luciferase reporter, 24 h; percent of 100 nM tunicamycin response | reporter increase, % at 12.5 µM | actives 0.23% (n = 360,000) | AID 588692;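 active means mean luciferase reporter signal, scaled so untreated is 0 and the glycosylation-blocking control 100, at or above a set limit in every replicate; inconclusive means mean reaches the limit but not every replicate does; inactive means mean below the limit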;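 further: luciferase carries N-glycosylation sites so blocking glycosylation raises the light; 0% = median of neutral control wells and 100% = median of 100 nM tunicamycin wells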
ERp5 inh – inhibitors of human ERp5; actives 0.05% (n = 350,000); inhibition, % at 9.99 µM; ERp5 insulin aggregation, absorbance 650 nm, 90 min;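 active means mean replicate inhibition above about 25%, with every replicate also reaching it, limit read from the data, passing the limit was not always enough; inconclusive means only one of those two criteria met; inactive means neither criterion met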
Target sequence (Q15084 whole entry, looked up): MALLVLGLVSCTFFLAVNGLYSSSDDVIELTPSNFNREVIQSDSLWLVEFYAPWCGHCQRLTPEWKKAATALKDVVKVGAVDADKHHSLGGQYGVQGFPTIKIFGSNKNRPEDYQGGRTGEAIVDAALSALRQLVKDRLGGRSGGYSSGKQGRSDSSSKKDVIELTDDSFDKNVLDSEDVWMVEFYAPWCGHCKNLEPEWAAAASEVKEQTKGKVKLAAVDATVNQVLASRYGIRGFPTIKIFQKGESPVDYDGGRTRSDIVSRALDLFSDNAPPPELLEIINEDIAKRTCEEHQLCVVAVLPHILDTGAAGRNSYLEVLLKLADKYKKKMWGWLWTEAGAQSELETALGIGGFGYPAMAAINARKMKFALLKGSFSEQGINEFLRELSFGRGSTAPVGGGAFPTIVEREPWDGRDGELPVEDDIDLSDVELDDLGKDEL
* hit, by the source's call; i = inactive; ? = inconclusive; · = no result shown.

SMILES	PvdQ inh	Vif inh	PDI inh	N-glyco inh	ERp5 inh
Cc1ccc2nc(-c3cccc(N)c3)oc2c1	4	-1	-3	-18	-4
Cc1ccc(C)c(S(=O)(=O)N2CCN(C(=O)CCc3nc4ccccc4c(=O)[nH]3)CC2)c1	-11	·	-6	4	-13
C[C@H](CO)N1C[C@H](C)[C@H](CN(C)S(=O)(=O)c2ccccc2)Oc2ccc(NC(=O)Nc3ccc4c(c3)OCO4)cc2CC1=O	·	·	·	·	-4
CC(NC(=O)N(Cc1ccccc1)Cc1ccc2c(c1)OCO2)(C(F)(F)F)C(F)(F)F	14	83*	-3	-1	·
Oc1ccccc1-c1nc(/C=C/c2ccccc2)nn1-c1ccccc1	-2	0	23	1	4
CS(=O)(=O)N1CC2(C1)[C@H](c1ccccc1)[C@@H](CO)N2CC1CCCC1	·	·	·	·	2
COc1ccc(/C(C#N)=C/c2ccccn2)cc1	53*	-3	6	-3	4
CCN(c1ccccc1)S(=O)(=O)c1cc(C(=O)Nc2ccc(Br)cc2)ccc1F	5	-19	-5	-10	·
Cc1c(NC(=O)CN2C(=O)NC(C)(c3ccccc3Cl)C2=O)c(=O)n(-c2ccccc2)n1C (stereo not drawn)	-13	-2	2	0	·
CC1(C(=O)Nc2ccc3nc[nH]c3c2)CCN1C(=O)CCc1ccccc1 (stereo not drawn)	·	·	-5	-1	1
CCOC(=O)c1sc2nc(-c3ccccc3)ccc2c1N	-17	19	-2	-15	·
O=C(O)c1ccc(S(=O)(=O)c2ccc3c(c2)C(=O)N(c2ccc(Br)cc2)C3=O)cc1	-9	66*	-4	0	0
CC[C@]12c3[nH]c4cc(CCC(=O)N(C)C)ccc4c3CCN1C(=O)[C@@H](CC(=O)NCc1ccc(OC)c(OC)c1)C[C@@H]2C(=O)N1CCN(C(=O)c2ccco2)CC1	6	12	-2	1	-3
COc1cc2c(cc1OC)C(c1cccs1)N(C(=O)C(C)C)CC2 (stereo not drawn)	-5	2	0	5	·
O=C(CCCCCN1C(=O)c2ccccc2C1=O)Nc1ccccc1	3	6	-7	4	·
Cc1ccc2oc(=O)c(/C=C(\O)c3cccs3)nc2c1	-9	89*	3	-1	·
C[C@@H]1CCCCO[C@@H](CN(C)S(=O)(=O)c2cccs2)[C@H](C)CN([C@@H](C)CO)C(=O)c2cc(NS(=O)(=O)c3ccc(Cl)cc3)ccc2O1	·	·	·	·	-7
CC1CN(S(=O)(=O)c2ccc(C(=O)NCCCn3ccnc3)cc2)CC(C)O1 (stereo not drawn)	0	52*	2	0	-2
C[C@@H]1CN([C@H](C)CO)C(=O)c2cc(NC(=O)Cc3cn(C)c4ccccc34)ccc2O[C@H]1CN(C)Cc1ccc(C(=O)O)cc1	·	·	·	·	-3
CCN(CC)c1ccc2cc(C(N)=O)c(=O)oc2c1	7	132*	0	2	2
C#CCOCCOCCOCCNc1nc(N2CCOCC2)nc(N2CCN(C(=O)[C@H](Cc3cc4ccccc4[nH]3)n3cc([C@@H](N)C(C)CC)nn3)CC2)n1 (stereo partly drawn)	-17	-4	9	-4	1
CCCCS(=O)(=O)/C=C/[C@H]1[C@H](S(=O)(=O)CCCC)[C@H]2C=C[C@@H]1C2	-11	0	19	-1	·
COc1cccc(-c2cnc3c(NC=O)cc(-c4ccc(O)c(OC)c4)cn23)c1	·	·	-11	5	-1
CCCCn1c(N)c(N(CC)C(=O)c2cc(CC)c(C)s2)c(=O)[nH]c1=O	0	55*	-3	-3	0
O=C1C=C(c2ccccc2)OC(c2ccccc2)O1 (stereo not drawn)	47*	-5	-4	-1	4
SMILES	PvdQ inh	Vif inh	PDI inh	N-glyco inh	ERp5 inh
Cc1ccc(S(=O)(=O)N2CCC(C(=O)Nc3ccc(S(=O)(=O)N4CCCC4)cc3)CC2)cc1	16	-7	32*	-5	-7
CCc1sc(NC(=O)c2cc3ccccc3oc2=O)nc1-c1cccs1	4	55*	7	-2	-6
C=CC(=O)N1C/C(=C/c2ccc(F)cc2)C(=O)/C(=C\c2ccc(F)cc2)C1	6	143*	1	-18	4
COc1ccc(Oc2ccc(/C=C/C(=O)c3cccc(OC)c3)cc2[N+](=O)[O-])cc1	-9	7	1	50*	-1
COc1ccc(OC)c(NC(=O)c2cc3ccccc3cc2OC)c1	-11	51*	-2	0	3
CN(C)C(=O)CSc1nnc([C@H](Cc2c[nH]c3ccccc23)NC(=O)OC(C)(C)C)o1	8	-3	45*	1	·
CN1C2CCC1/C(=C\c1ccc(F)cc1)C(=O)/C2=C/c1ccc(F)cc1	5	-1	-6	20	·
COc1ccc(NC(=O)c2ccc(NC(=O)c3cccs3)cc2)cc1	-5	·	-1	·	-7
CC(C)(C)c1ccc(C(=O)NC(=S)NNC(=O)c2cccs2)cc1	8	2	-3	7	·
CCN1C(=O)c2cccc3c(S(=O)(=O)Nc4nc(C)cs4)ccc1c23	0	60*	-4	7	·
